Screening data (PubChem BioAssay)
BoNT A protease: inhibitors of Botulinum neurotoxin A light chain protease | multiplex microsphere protease substrate cleavage, flow cytometry | inhibition, % at 10 µM | actives 0.17% (n = 360,000) | AID 588499; in the data active means inhibition above about 30%; inconclusive means no clear call, values can overlap the other calls
Bead autofluor: counter-screen for toxin protease inhibitors: compound fluorescence. compound autofluorescence counterscreen, microsphere flow cytometry; hits give high values. fluorescence intensity (test concentration not listed). actives 3.1% (n = 360,000); in the data active means fluorescence intensity above about 16000; inconclusive means no clear call, values can overlap the other calls
BoNT-F LC inh: blocks Botulinum neurotoxin F light chain protease; Multiplex microsphere protease cleavage assay, flow cytometry; inhibition, % at 10 µM; actives 0.22% (n = 360,000); in the data active means inhibition above about 35%, passing the limit was not always enough; inconclusive means no clear call, values can overlap the other calls
TcdB GH inh: blocks C. difficile toxin B glycohydrolase activity; actives 0.24% (n = 350,000); inhibition, % at 9.99 µM; TcdB glycohydrolase enzymatic assay, plate reader; AID 652162; in the data active means inhibition above about 10%
Anthrax LF prot: anthrax lethal factor protease inhibition; P15917; multiplex microsphere protease cleavage assay, LF; inhibition, % at 10 µM; actives 0.12% (n = 360,000); in the data active means inhibition above about 30%; inconclusive means no clear call, values can overlap the other calls
BoNTA LC inh 1: blocks botulinum neurotoxin A light chain protease. shares compounds with BoNT-F LC inh. multiplex microsphere protease assay, flow cytometry. inhibition, % at 10 µM. actives 3% (n = 720); in the data active means inhibition above about 32%
BoNT-F LC CP1: blocks botulinum neurotoxin F light chain protease; shares compounds with BoNT-F LC inh; multiplex microsphere protease cleavage assay, flow cytometry; inhibition, % at 10 µM; 720 tested, under 10 active
Anthrax LF CP1: Bacillus anthracis lethal factor protease inhibition | shares compounds with BoNT-F LC inh | multiplex microsphere protease cleavage assay, LF | inhibition, % at 10 µM | 720 tested, under 10 active
Large screens that a line does not name were inactive (follow-up assays come after a bar, where shown). This excerpt belongs to a sample that is enriched for hits. Unless noted, how the calls were made is not given here.

CC(C)c1ccc(S(=O)(=O)c2cnc(=S)[nH]c2N)cc1	BoNT-F LC inh 37.3 | BoNTA LC inh 1 inactive | BoNT-F LC CP1 inactive | Anthrax LF CP1 inactive
Cc1ccc2cccc(OCc3ccc(Br)cc3)c2n1	BoNT-F LC inh 39.2 | BoNTA LC inh 1 inactive | BoNT-F LC CP1 inactive | Anthrax LF CP1 inactive
CCCN1[C@H](C(=O)OC)[C@@H](CO)[C@@H]2Cn3c(ccc(-c4cncnc4)c3=O)[C@@H]21	none (no result: BoNT A protease, Bead autofluor, BoNT-F LC inh, Anthrax LF prot)
CO[C@@H]1CN(C)C(=O)c2cc(NC(C)=O)ccc2OC[C@H](C)N(Cc2cc(F)ccc2F)C[C@@H]1C	none (no result: BoNT A protease, Bead autofluor, BoNT-F LC inh, Anthrax LF prot)
CCOc1ccc(NC(=O)Nc2ccc(Br)cn2)cc1	BoNT-F LC inh 48 | BoNTA LC inh 1 inactive | BoNT-F LC CP1 inactive | Anthrax LF CP1 inactive
O=C(O)C1Nc2c(C(F)(F)F)ccc(Cl)c2C2C=CCC12 (stereo unspecified)	Anthrax LF prot 40.4 | BoNTA LC inh 1 inactive | BoNT-F LC CP1 inactive | Anthrax LF CP1 inactive
C=CCc1ccc(OCCOc2cccc3ccc(C)nc23)c(OC)c1	BoNT A protease 45.8, BoNT-F LC inh 53.4 (no result: TcdB GH inh) | BoNTA LC inh 1 inactive | BoNT-F LC CP1 inactive | Anthrax LF CP1 inactive
Cc1ccsc1/C=C/C1=Cc2c(sc(NC(=O)CSc3n[nH]c(N)n3)c2C#N)C(C)(C)C1	BoNT A protease 44, Bead autofluor 18756, Anthrax LF prot 33 (no result: TcdB GH inh) | BoNTA LC inh 1 inactive | BoNT-F LC CP1 inactive | Anthrax LF CP1 inactive
O=C(Nc1ccc(CN2CCS(=O)(=O)CC2)cc1)c1ccc(C(F)(F)F)cc1	Anthrax LF prot 30.1 | BoNTA LC inh 1 inactive | BoNT-F LC CP1 inactive | Anthrax LF CP1 inactive
Cc1ccccc1Cn1cnc2ccccc21	none
CCCC(=O)Nc1nnc(SCC(=O)NCc2ccc3c(c2)OCO3)s1	BoNT-F LC inh 40 | BoNTA LC inh 1 inactive | BoNT-F LC CP1 inactive | Anthrax LF CP1 inactive
O=C(Nc1ccc(N2CCOCC2)cc1N1CCOCC1)c1ccc(Cl)cc1	none
COc1ccc(C(=O)NCc2ccc3[nH]c(C)cc3c2)cc1OC	BoNT A protease 65 | BoNTA LC inh 1 inactive | BoNT-F LC CP1 inactive | Anthrax LF CP1 inactive
Cc1ccc(S(=O)(=O)N(C)C[C@@H]2Oc3ncc(-c4ccccc4)cc3C(=O)N([C@@H](C)CO)C[C@@H]2C)cc1	none (no result: BoNT A protease, Bead autofluor, BoNT-F LC inh, Anthrax LF prot)
COc1cc(C(=O)NCc2ccc3[nH]c(C)cc3c2)cc(OC)c1OC	BoNT A protease 53 | BoNTA LC inh 1 inactive | BoNT-F LC CP1 inactive | Anthrax LF CP1 inactive
O=C(NCc1ccccc1)C(c1ccc(F)cc1)N(Cc1ccc2c(c1)OCO2)C(=O)Cn1nnc(-c2cccs2)n1 (stereo unspecified)	BoNT-F LC inh 50.9 (no result: TcdB GH inh) | BoNTA LC inh 1 inactive | BoNT-F LC CP1 inactive | Anthrax LF CP1 inactive
Oc1cc2c(cc1CN1CCN(c3ccccc3)CC1)CCC2	none (no result: TcdB GH inh)
CCOc1ccc(/C=C/C2=Cc3c(sc(NC(=O)CSc4n[nH]c(N)n4)c3C#N)C(C)(C)C2)cc1	BoNT A protease 85, BoNT-F LC inh 37, Anthrax LF prot 58 (no result: TcdB GH inh) | BoNTA LC inh 1 inactive | BoNT-F LC CP1 inactive | Anthrax LF CP1 inactive
O=C(Nc1ccc(CN2CCOCC2)cc1)c1ccc(F)cc1	BoNT-F LC inh 34.9 | BoNTA LC inh 1 inactive | BoNT-F LC CP1 inactive | Anthrax LF CP1 inactive
O=C(C[C@@H]1C[C@H]2c3cc(NC(=O)NC4CCCCC4)ccc3O[C@H]2[C@H](CO)O1)NCC1CC1	none (no result: BoNT A protease, Bead autofluor, BoNT-F LC inh, Anthrax LF prot)
COc1nc(N2CCCC2)nc(-n2nnc(C(C)=O)c2C)n1	none
CCn1c2ccccc2c2cc(NC(=O)c3ccc(Br)o3)ccc21	BoNT A protease 76.7, Anthrax LF prot 43.3 (no result: TcdB GH inh) | BoNTA LC inh 1 inactive | BoNT-F LC CP1 inactive | Anthrax LF CP1 inactive
CO[C@H]1CN(C)C(=O)c2cc(NC(=O)NC(C)C)ccc2OC[C@H](C)N(C)C[C@H]1C	none (no result: BoNT A protease, Bead autofluor, BoNT-F LC inh, Anthrax LF prot)
O=C(NC(=S)Nc1nc(-c2ccccc2)cs1)c1cccnc1	none (no result: TcdB GH inh)
CN(C)c1nc(Nc2ccc(F)cc2)nc(Oc2ccc(F)cc2)n1	BoNT A protease 57.2 | BoNTA LC inh 1 inactive | BoNT-F LC CP1 inactive | Anthrax LF CP1 inactive
